Measured values taken from PubChem BioAssay AID624351 (Southern Research Specialized Biocontainment Screening …, 2012).
Out of some 2,400 compounds screened, about 1,400 (58%) were called active. So high a share suggests a set chosen from earlier hits. Some of the results follow. A number with no mark means an inactive call.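 How the source made its calls: active means inhibition of 30% or more at any tested dose; inconclusive means primary hits over the limit that were never retested; inactive means the rest.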

Experiment: ADP Hunter readout inhibition without MgcRacGAP – biochemical, coupled enzyme counter-screen, artefact control for MgcRacGAP inhibitor project, dose response (AID 624351);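 further: signal is the ADP detection kit reading of free GDP without any GAP enzyme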;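 on inhibition: 0% = median positive control wells and 100% = median negative control wells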
Conditions: fluorescence, no MgcRacGAP; series mostly up to 80 µM; inhibition: at the top concentration

SMILES	IC50	inhibition
COC(=O)C1=C(C)N(CC2CCCO2)C(=O)/C1=C\c1ccc(O)cc1 (centres undefined)	24.4 µM (active)	–
Nc1ccc2c(c1Br)Cc1ccccc1-2	59.2 µM (active)	–
Cc1nc(Cc2nnc(SCC(=O)N3CCN(c4ccc(O)cc4)CC3)o2)cs1	30.6 µM (active)	–
CCn1nc(C)c(Br)c1C(=O)Sc1ccccc1Cl	–	0.17%
CCOC(=O)c1c(NC(=O)CN(C)C2CCN(C)CC2)sc(C(=O)Nc2ccccc2)c1C	–	23.1%
CCN1CCN(CCCOc2ccccc2-c2ccccc2)CC1	–	21.3%
CCS(=O)(=O)c1cc([N+](=O)[O-])c(Sc2ccccc2N)s1	–	12.6%
Cc1cc(=O)[nH]c2c(N=Nc3ccc(O)cc3)c(N)nn12	13.2 µM (active)	–
COc1ccc(/C=N/NC(=O)c2cccc(S(=O)(=O)N3CCCC3)c2)cc1O	55.4 µM (active)	–
COc1ccc2oc(=O)c(C(=O)Oc3ccc(NC(C)=O)cc3)cc2c1	inactive	–
COc1ccc(NC(=O)NS(=O)(=O)c2ccc(C)cc2)cc1OC	25.5 µM (active)	–
O=C(c1cccc(F)c1)N1CCN(Cc2cccc(Br)c2)CC1	–	15.5%
CCOC(=O)/C(C#N)=C\c1ccc(O)c(OC)c1	52.1 µM (active)	–
COc1ccc(NC(=O)c2cccc(-c3ccc(O)cc3)c2)cn1	41.2 µM (active)	–
CCOC(=O)c1[nH]c2ccccc2c1NC(=S)Nc1cc(C)ccc1C	39.4 µM (active)	–
N#Cc1ccccc1OCCCN1CCC(Cc2ccccc2)CC1	–	15.2%
COc1cc(/C=N/N(C)c2ccccc2)ccc1O	17.3 µM (active)	–
Cc1cc(=O)c2c(O)c(O)ccc2o1	41.8 µM (active)	–
CN1CCN(C=NC2=NN(c3cccc(C(F)(F)F)c3)CC2)CC1	34.1 µM (active)	–
COc1ccc(NCc2cc3ccccc3[nH]c2=O)cc1	77.4 µM (active)	–
Cc1[nH]n(-c2ccccc2)c(=O)c1/C=N/N(C)c1ccccc1	15 µM (active)	–
COc1ccc(CNCc2cccc(OC)c2OC)cc1Br	–	18.2%
COc1cc(/C=N/NC(=O)C(=O)Nc2ccccn2)ccc1O	27.8 µM (active)	–

SMILES	IC50	inhibition
O=C(CNCc1ccccn1)Nc1cc(C(F)(F)F)ccc1N1CCOCC1	–	15.5%
CN(C)CCNc1ccc(CO)c2sc3ccc(O)cc3c(=O)c12	35 µM (active)	–
CCN(CC)S(=O)(=O)c1ccc(N/N=C/c2ccc(O)cc2O)nc1	29.4 µM (active)	–
COc1ccc(C(=O)/C=C(\C)Nc2ccc(NC(C)=O)cc2)cc1	–	14.6%
CC(C)(C)N(Cc1ccc2c(c1)OCO2)C(=O)/C=C\S(=O)c1ccccc1 (centres undefined)	–	1.78%
Cc1cc2nc(/N=C(\N)NC(=O)N3c4ccccc4Sc4ccccc43)nc(C)c2cc1C	–	17.8%
Cc1ccc(O)c(N=Cc2sc3ccccc3c2Cl)c1	39.7 µM (active)	–
O=C1/C(=C\c2ccc([N+](=O)[O-])cc2)CS(=O)(=O)C/C1=C/c1ccc([N+](=O)[O-])cc1	–	6.84%
CCOC(=O)c1[nH]c2ccc(C)cc2c1N	27.2 µM (active)	–
Cc1[nH]c2ccccc2c1N=Nc1c(C)n(C)n(-c2ccccc2)c1=O	40.2 µM (active)	–
Cc1cc(OCCCCCN2CCCC2)ccc1Cl	–	16.7%
O=c1c2cc(F)ccc2sn1-c1ccccc1	–	22.1%
COc1ccc2c(c1)c(C(=O)N/N=C/c1ccc(O)c(O)c1)c(C)n2C	22 µM (active)	–
CCOc1cc(-c2cc(-c3ccc(N)cc3)nc(N)c2C#N)ccc1O	–	0.56%
CC1(C)CNc2cc(N)ccc2S1	26.6 µM (active)	–
CC1CC(=O)N(c2ccc(NCCc3ccc(O)cc3)c([N+](=O)[O-])c2)C1=O (centres undefined)	65.3 µM (active)	–
COc1ccc2cc(OCC(=O)NNC(=O)Nc3ccc(F)cc3)ccc2c1	65.5 µM (active)	–
COc1cc(/C=N\NC(=O)c2c(C)nc3cc(C)ccn23)ccc1O	50.4 µM (active)	–
COc1ccc2c(c1)-c1c(ssc1=S)C(C)(C)N2	33.6 µM (active)	–
CC1=NN(C(N)=S)C(=O)C1N=Nc1ccc(O)cc1 (centres undefined)	19.5 µM (active)	–
S=c1[nH]nc(-c2cccs2)n1/N=C/c1cccs1	59.7 µM (active)	–
O=C(COC(=O)c1c2c(nc3ccccc13)/C(=C/c1ccco1)CC2)NC1CCCC1	–	-13.5%
CCOc1ccc2nc(NC(=O)CS(=O)(=O)c3ccccc3)sc2c1	–	4.87%

SMILES	IC50	inhibition
Cc1[nH]c2ccccc2c1/C=N\NC(=O)CNc1ccc2c(c1)OCO2	–	16.3%
O=C(C1CCN(Cc2cc(Cl)ccc2O)CC1)N1CCN(Cc2ccccc2)CC1	–	25.5%
COc1ccccc1CN1CCN(C(=O)c2ccncc2)CC1	–	18.7%
O=C(c1ccc(OCCN2CCCCC2)cc1)c1c(-c2ccc(O)cc2)sc2cc(O)ccc12	31.6 µM (active)	–
COc1cc(C(C)=NNC(=O)c2ccncc2)ccc1O	36.8 µM (active)	–
NC(=S)N/N=C/c1cccc(O)c1O	32.6 µM (active)	–
COc1cc(/C=N/Nc2cc(C)nc(NS(=O)(=O)c3ccccc3)n2)ccc1O	41 µM (active)	–
CC(=O)NN1C(=O)/C(=C/c2ccc(Br)o2)SC1=S	–	-2.96%
S=c1[nH]nc(-c2ccncc2)n1/N=C/c1ccccc1	39.6 µM (active)	–
CCN(CC)c1ccc(/C=N/Nc2nc(C)cc(C)n2)c(O)c1	65.2 µM (active)	–
COc1cc(/C=C/C(=O)N[C@@H](Cc2c[nH]c3ccccc23)C(=O)O)ccc1O	83.7 µM (active)	–
C[C@@H]1O[C@@H](OC[C@H]2O[C@@H](Oc3cc(O)c4c(=O)cc(-c5ccc(O)c(O)c5)oc4c3)[C@H](O)[C@@H](O)[C@@H]2O)[C@H](O)[C@H](O)[C@H]1O	46 µM (active)	–
COc1ccc(N2CCN(CC(O)COC(c3ccc(F)cc3)c3ccc(F)cc3)CC2)cc1 (centres undefined)	–	20.5%
CCOC(=O)c1c(N)sc2c1CCS(=O)(=O)C2	–	6.6%
S=c1[nH]c2ccccc2n2c(=S)[nH]nc12	51.8 µM (active)	–
CCc1cc(/C(Cc2cscn2)=N\O)c(O)cc1O	52.1 µM (active)	–
O=C(O)c1cccc(N/N=C/c2cccs2)c1	62.5 µM (active)	–
COc1cc(/C=N/NC(=O)c2ccoc2C)ccc1O	32.2 µM (active)	–
CN1CCN(CCOCCOc2ccc(Br)cc2Cl)CC1	–	17.7%
COc1cc(/C=C2\SC(=Nc3ccccc3OC)NC2=O)ccc1O	25 µM (active)	–
CC1(C)OC(=O)C(=NNc2ccc(O)cc2)C(=O)O1	23.5 µM (active)	–
CC(=O)c1c(Nc2ccc3c(c2)OCCO3)oc(C)cc1=O	77.3 µM (active)	–
COc1ccc(NC(=O)C(C)N2CCN(C)CC2)cc1 (centres undefined)	–	25%
